# Some of the results follow. Unmarked numbers belong to inactive results. Calls of active or inactive are those of the source. Rule as the data show it: active = activation above about 17%; inactive = the rest.
# Biological target: 5-hydroxytryptamine receptor 5A (Homo sapiens) (UniProt P47898)
# Assay: activation of human 5-HT5A receptor – cell-based, luminescence, confirmation (AID 504915);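 also: 0% = cells with vehicle only and 100% = full reference agonist response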
# Details: HTR5A agonist cell assay, at 9.3 µM, hits give high values
# Sequence of 5-hydroxytryptamine receptor 5A (Homo sapiens) (P47898 whole entry, looked up): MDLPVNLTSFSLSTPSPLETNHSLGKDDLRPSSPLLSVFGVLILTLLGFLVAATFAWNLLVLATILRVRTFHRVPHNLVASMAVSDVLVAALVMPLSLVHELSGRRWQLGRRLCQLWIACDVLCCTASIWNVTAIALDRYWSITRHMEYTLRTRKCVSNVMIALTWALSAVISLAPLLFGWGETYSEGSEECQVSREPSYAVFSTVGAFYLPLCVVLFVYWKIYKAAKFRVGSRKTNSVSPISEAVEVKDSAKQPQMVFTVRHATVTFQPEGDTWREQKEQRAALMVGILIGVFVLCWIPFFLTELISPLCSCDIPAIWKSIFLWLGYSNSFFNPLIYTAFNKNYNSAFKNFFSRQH
row,SMILES,activation
1,Cc1ccc(C(=O)N/C(=C/c2ccco2)C(=O)NCCc2c[nH]c3ccccc23)cc1C,-0.29%
2,COc1c(Cl)cc(C(=O)Nc2ccc(Cl)cn2)cc1Cl,4.5%
3,CC(C)CC(=O)N/C(N)=N/c1nc2ccccc2s1,-0.51%
4,CCCOc1ccc(C(=O)C(CCC(CNCC)C(=O)c2ccc(OCCC)cc2)CNCC)cc1 (stereo not given),-4.56%
5,O=C(CNCc1ccco1)Nc1cc(S(=O)(=O)N2CCOCC2)ccc1N1CCCC1,-0.44%
6,c1ccc(-n2nc3ccccc3n2)cc1,1.33%
7,Cc1c(C(=O)OCC(=O)N2CCCC2=O)oc2ccccc12,3.43%
8,CCOc1ccc(NC(=O)Nc2cc(C)on2)cc1,-2.78%
9,Cc1oc2c(F)c(F)c(F)c(F)c2c1S(=O)(=O)Nc1cccc(C(F)(F)F)c1,-4.5%
10,CCN(CC(=O)Nc1cccc(S(=O)(=O)N2CCCCC2)c1)Cc1ccccc1,1.96%
11,O=C(CC(O)(C(F)(F)F)C(F)(F)F)Nc1ccc(Cl)c(Cl)c1,-1.59%
12,CCOC(=O)c1cnc2sccn2c1=O,5.5%
13,c1cc(-c2nn[nH]n2)ccc1CN1CCCCC1,-1.04%
14,Cc1cccc2sc(N(CCCN(C)C)C(=O)CCS(=O)(=O)c3ccccc3)nc12,5.39%
15,COc1ccc2[nH]cc(CCN3C(=O)c4ccc(C(=O)O)cc4C3=O)c2c1,-2.36%
16,O=C(CC1Nc2ccccc2NC1=O)Nc1ccccc1 (stereo not given),3.07%
17,Cc1ccc(CN2CCN(Cc3ccc(OCCO)cc3)CC2CCO)o1 (stereo not given),2.89%
18,COc1ccccc1S(=O)(=O)NCc1ccc(C(=O)N(C)Cc2ccc(F)cc2)cc1,-2.33%
19,COc1ccc(-c2ocnc2C(=O)Nc2ccc3c(c2)CCC3)cc1,-0.96%
20,CC1CCN(S(=O)(=O)c2nnc(NC(=O)COc3ccccc3F)s2)CC1,-0.56%
21,Cc1ccc(CCC(=O)Nc2ncc(Cc3cc(Cl)ccc3Cl)s2)o1,29.1% (active)
22,COc1cc2c(-c3ccc4c(c3)OCO4)c(-c3ccsc3)oc(=O)c2cc1OC,-0.88%
23,CNc1nnc(-c2ccco2)s1,0.94%
24,COc1cccc(OCC(=O)Nc2ccccc2C(N)=O)c1,26.9% (active)
25,Cc1ccc(-c2csc(SCC(=O)Nc3cc(C)on3)n2)cc1,2.91%
